Shiga inhibitor – blocks Shiga toxin action in Vero cells. AID 2315. inhibition, % at 38.7 µM. 290,000 compounds, 9.2% hits. Vero cells, Shiga toxin protein synthesis inhibition reporter; in the data active means inhibition mostly above about 28%, no sharp cut-off; inactive means mostly below about 43%; further: 0% is about no effect
HCMV antiviral – human cytomegalovirus inhibition; HFF cells, HCMV-luciferase reporter, 72 h; hits give low values; activity change, negative = inhibition, % at 57.5 µM; 410,000 compounds, 4.5% hits; in the data active means activity change below about -60%; inconclusive means no clear call, values can overlap the other calls; inactive means above about -39%; further: on the % scale 0 is the no-effect control and ±100 the full control effect
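After 16 h attachment at 37C, HFF cells received test compound and HCMV-luciferase (1 PFU/cell); reporter luminescence read 72 h later, data normalized against buffer-only and known inhibitor Salinomycin.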
Pf growth 48h – inhibits P. falciparum growth in the first generation, 48 h | P. falciparum luciferase growth in erythrocytes, 48 h | Potency, µM (titrated, usually from 28.7 µM), without a hit: top-dose activity change, negative = inhibition, most hits filed as inhibitors | 310,000 compounds, 5.9% hits; further: potency means the concentration at half of the fitted maximal effect; on the % scale 0 is the no-effect control and ±100 the full control effect
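Luciferase-expressing parasites in RBCs, 2% Hct / 0.1% parasitemia final; RPMI 1640 + 0.5% Albumax; 37 C, 5% CO2, one generation; luminescence read-out, lower signal = inhibition.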
Pf growth 96h – P. falciparum growth inhibition at 96 hours | P. falciparum luciferase reporter growth, 96 h | Potency, µM (titrated, usually from 28.7 µM), inactives show at the top dose activity change, negative = inhibition, hits mostly inhibitors | 320,000 compounds, 6.9% hits; further: potency means the concentration at half of the fitted maximal effect; on the % scale 0 is the no-effect control and ±100 the full control effect
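Two-generation exposure (96 h) targets delayed-death phenotype. Reporter parasites carrying integrated firefly luciferase, in red cells at 2% hematocrit and 0.05% parasitemia final, kept at 37 C, 5% CO2; luminescence loss indicates inhibition.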
CHX counter – counter-screen hit for Shiga toxin inhibitors, cycloheximide | 300,000 compounds, 12% hits | AID 2314 | max response, % | cell reporter, cycloheximide protein synthesis inhibition counterscreen; in the data active means max response mostly above about 13%, no sharp cut-off; inactive means mostly below about 14%; further: read at 38.3 µM for the half of the compounds with a filed dose; 0% is about no effect
HCV inhibitor – blocks hepatitis C virus; Huh7.5.1 HCVcc-Cre infection, luciferase reporter, 44 h; Potency, µM (series often up to 41.8 µM), for inactives: at the highest dose activity change, negative = inhibition, most hits filed as inhibitors; 340,000 compounds, 3.4% hits; AID 651820; further: potency means the concentration at half of the fitted maximal effect; on the % scale 0 is the no-effect control and ±100 the full control effect
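Antiviral activity was scored by luciferase reporter output from cells infected with HCVcc-Cre (~0.5 moi) in presence of compound, 44 h infection period, cells seeded 1,000/well 4 h prior.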
* = called active by the depositor; i = inactive; u = inconclusive; x = no result given; [ ] = another dose, or the depositor's remark. Shown are actives, neighbours in structure and some others; about 21% of the full set was active somewhere. Unless noted, the call rests on the fitted dose curve; in most records, active means well fitted inhibition curve with a large enough effect; inconclusive means small, poorly fitted or top-dose-only effect, or another doubt; inactive means no such curve, though single readings can be large or run the other way.

SMILES	Shiga inhibitor	HCMV antiviral	Pf growth 48h	Pf growth 96h	CHX counter	HCV inhibitor
CC(=O)c1ccc(N=Nc2ccc(N(C)C)cc2)cc1	97*	56	i	174%	41*	1%
O=C(N/N=C/c1ccco1)C1CCCC1	-2	x	14%	-4%	2	9%
CCOC(=O)c1cccc(NC(=O)NCc2ccc3c(c2)CCN3C(=O)CC)c1	x	15	x	x	x	x
COc1ccccc1CNC(=O)[C@H](C)NC(=O)C1CCN(C(=O)[C@H](CCSC)NC(=O)OC(C)(C)C)CC1	14	-4	u	-11%	2	-5%
CN(Cc1ccccc1)S(=O)(=O)c1ccc(OCC(=O)NCc2ccncc2)cc1	2	-7	4.7µM*	-3%	0	-6%
COc1cccc(NC(=O)c2ccc(CN3CCN(c4ccccc4)CC3)cc2)c1	27*	-67*	12µM*	41%	17*	14µM*
O=C(C[N+]12CCC(CC1)C(C(O)(c1ccccc1)c1ccccc1)C2)c1ccc(Br)cc1 (stereo not drawn)	-4	19	u	8.3µM*	-4	1%
CC(Sc1nnc(-c2cccnc2)n1-c1ccccc1F)C(=O)N1CCCc2ccccc21 (stereo not drawn)	-10	-65*	u	u	17*	6%
Cc1ccc(CONC(=O)c2ccccc2)cc1	67*	11	94%	63%	40*	-21%
c1ccc(-c2csc(-n3cnnn3)n2)cc1	55	-7	27%	0%	7	u
COc1cccc(C=Nc2ccc3c(c2)OCCO3)c1O	107*	x	67%	u	75*	20%
Cc1ccc(C(=O)NC(=O)OCCn2c(C)cnc2[N+](=O)[O-])cc1	47	54	0%	-25%	17	16%
COc1ccc(Cl)cc1NC(=O)CSC1=NN2CCCC(=O)N=C2S1	2	-71*	-28%	11%	-3	u
COc1ccccc1CNc1nc(Oc2cccc(F)c2)c2sccc2n1	x	-39	x	x	x	x
COC(=O)[C@]12C[C@H](CC(=O)NCC34CC5CC(CC(C5)C3)C4)C(=O)N(Cc3ccc4c(c3)OCO4)C1=C[C@H](COCc1ccccc1)O[C@@H]2C	x	-63*	x	x	x	x
COc1ccc(-c2nc3ccccc3c(=O)o2)cc1	48	16	32%	-16%	13*	19%
CCOC(=O)c1c(-c2ccc(C)cc2)cn2ccccc12	-3	17	-23%	-14%	6	10µM*
CC(=O)NNc1ncnc2c1cnn2-c1ccc(C)c(C)c1	65*	30	211%	u	56*	17%
CCN(CC)S(=O)(=O)c1ccc2nc(NC(=O)c3cncc(Br)c3)sc2c1	x	4	x	x	x	x
O=C(Nc1ccc(C(=O)NCc2ccccc2)cc1)C1=CSCCO1	38*	23	9%	u	28*	-4%
CCN(CC)S(=O)(=O)c1ccc2oc(C(=O)Nc3ccc(Br)cc3F)c(C)c2c1	x	-4	x	x	x	x
CC(=O)c1cnc(N2CCCCC2)nc1C	13	-13	9%	x	8	1%
Fc1cccc(/C=N/Nc2cc(N3CCOCC3)ncn2)c1	25*	14	147%	2.3µM*	23*	u
O=C(NCCc1ccccc1)c1cccc(NC(=O)C2CCC2)c1	x	47	x	x	x	u
O=C(Nc1nccs1)c1ccc(COc2ccccc2Cl)o1	81*	24	67%	u	60*	u
SMILES	Shiga inhibitor	HCMV antiviral	Pf growth 48h	Pf growth 96h	CHX counter	HCV inhibitor
CCOc1cc2c(cc1OCC)-n1cccc1C(c1ccc(OC)c(O)c1)NC2 (stereo not drawn)	-9	102	2.9µM*	5%	-6	-1%
COc1ccc(/C=C2\SC(=S)N(CCC(=O)NC3=NCCS3)C2=O)cc1OC	-13	-27	28%	39%	-1	-26%
COc1cc(/C=C(\C#N)c2nc3ccccc3[nH]2)cc(Br)c1OCc1ccccc1	15	12	2.9µM*	-15%	12*	u
CN(C)C(CNC(=O)c1ccc(C2SCCS2)cc1)c1ccccc1 (stereo not drawn)	55*	71	u	13%	35*	-21%
CCOc1cc2c(cc1OCC)-n1cccc1C(c1ccc(C)cc1C)NC2 (stereo not drawn)	-3	u	u	-11%	0	u
Cc1cccc(N2C(=O)SC(N(C)c3ccccc3)C2=O)c1 (stereo not drawn)	12	-13	-7%	26%	12	4%
CC(C)Nc1nc(Cl)nc(NNC(=O)C(C)Oc2ccccc2)n1 (stereo not drawn)	-20	3	-14%	1.7µM*	-3	-16%
COCCCNc1ncnc2c1cnn2-c1ccc(C)cc1C	11	x	-1%	9%	11	-14%
Cn1c(SCc2ccccc2)nnc1-c1ccc2nonc2c1	25	-22	9%	64%	-2	19%
COc1ccc(CNc2ncnc3c2cnn3-c2ccc(Cl)cc2)cc1	x	10	x	x	x	x
Cc1ccc(NC(=O)c2ccc(CNc3c(N4CCC(C)CC4)c(=O)c3=O)cc2)cc1	-4	16	u	u	-1	-4%
COc1ccc(C2C(=O)N(C3CCCCCC3)CC(=O)N2CCC2=CCCCC2)cc1 (stereo not drawn)	x	-3	x	x	x	x
Cc1c(C)c2c(c(C)c1O)CC[C@@](C)(CCC[C@@H](C)CCC[C@@H](C)CCCC(C)C)O2	x	x	-10%	-10%	x	x
COc1ccc(C(=O)C2CCCN(Cc3cnc(C)s3)C2)c(OC)c1 (stereo not drawn)	19	u	11%	u	9	u
COc1ccc(NCc2nnc(SCC(=O)Nc3ccc(OC)cc3)n2C)cc1	11	-3	-11%	2%	10	3%
CN(C)CCCN(C(=O)c1ccc(C(=O)c2ccccc2)cc1)c1nc2c(F)cccc2s1	-5	-29	u	-8%	-2	u
CCC1=C(OC(=O)N(CC)CC)N2C(=O)OC(=NCC(=O)OC)[C@]2(C)[C@H]2C1=CC[C@H]1C(=O)N(CC)C(=O)[C@H]12	-9	-4	31%	36%	-6	18%
COc1ccc(-c2sc3ccc(N4CCOCC4)cc3c2-c2ccc(OC)c(F)c2)cc1	-5	-2	15µM*	6.6µM*	2	-8%
O=C(Nc1ccc(N2CCN(Cc3ccccc3)CC2)cc1)c1cccnc1	-2	-61*	u	u	1	-32%
CC(=O)c1cccc(NC(=O)Nc2cccs2)c1	-2	-31	-12%	27%	-1	-1%
COc1cc2c(c(OC)c1OC)-c1ccc(SC)c(=O)cc1C(NC(C)=O)CC2 (stereo not drawn)	x	-93*	x	x	x	6%
CCN(CC1CCCO1)C(=O)c1cc(COc2cc(C)c(Cl)c(C)c2)on1 (stereo not drawn)	73*	33	2%	12µM*	44*	-29%
CCOC(=O)c1ccc2[nH]c(-c3ccc(S(=O)(=O)F)cc3)cc(=O)c2c1	-15	57	-3%	u	4	-4%

Compound activity from PubChem.
